A selection: hits, their analogues and other compounds. The true share with any hit is near 1.2%.
CCT modulator: cytosolic chaperonin activity modulation; purified chaperonin ATPase assay, HTRF ADP detection, 30 min; activity change, % (test concentration not listed), hits read low; AID 651819; 360,000 compounds, 0.3% hits; in the data active = activity change below about -30%
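Nucleotide hydrolysis assay: TRiC at 20–40 nM final (set by batch activity) with 10 uM ATP, 30 min at 37 °C, in presence of 76 uM compound. Detection by competitive ADP HTRF, 30 min ambient.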
pAkt inh: Akt phosphorylation inhibition | AID 651550 | 360,000 compounds, 0.32% hits | Neuro2A IGF-stimulated pAkt S473 HTRF, 20 min; hits give low values | activity change, % for hits at 50 µM; in the data active = activity change below about -80%; inconclusive = mostly about -51% to -80%
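Single-point screen (50 µM final compound) in Neuro2A cells stimulated 20 min with 6 nM IGF at 37 deg C. After lysis, Ser473-phosphorylated Akt read by HTRF (ex 330 nm, em 615/665 nm) as the 665/615 ratio.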
Six1-Eya2 blk: blocks human Six1 binding to Eya2; 360,000 compounds, 0.56% hits; activity change, % (no concentration beside the values); Q15475+O00167; AlphaScreen GST-Six1/His-Eya2 binding, biochemical; hits give low values
Target sequence (O00167 whole entry, looked up): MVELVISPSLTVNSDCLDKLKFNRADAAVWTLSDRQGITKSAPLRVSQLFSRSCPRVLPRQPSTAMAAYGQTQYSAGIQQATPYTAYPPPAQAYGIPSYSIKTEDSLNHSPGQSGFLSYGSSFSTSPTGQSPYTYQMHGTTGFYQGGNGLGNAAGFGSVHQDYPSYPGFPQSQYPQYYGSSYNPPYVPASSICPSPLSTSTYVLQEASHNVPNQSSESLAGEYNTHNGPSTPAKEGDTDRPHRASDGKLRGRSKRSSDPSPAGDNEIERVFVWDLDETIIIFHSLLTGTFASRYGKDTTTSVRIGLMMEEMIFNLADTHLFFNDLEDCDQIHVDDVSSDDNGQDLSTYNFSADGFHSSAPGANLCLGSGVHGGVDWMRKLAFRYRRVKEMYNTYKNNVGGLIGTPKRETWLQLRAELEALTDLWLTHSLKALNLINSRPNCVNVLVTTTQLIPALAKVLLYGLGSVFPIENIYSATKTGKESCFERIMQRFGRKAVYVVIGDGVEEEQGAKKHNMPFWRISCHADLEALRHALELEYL
Target sequence (Q15475 whole entry, looked up): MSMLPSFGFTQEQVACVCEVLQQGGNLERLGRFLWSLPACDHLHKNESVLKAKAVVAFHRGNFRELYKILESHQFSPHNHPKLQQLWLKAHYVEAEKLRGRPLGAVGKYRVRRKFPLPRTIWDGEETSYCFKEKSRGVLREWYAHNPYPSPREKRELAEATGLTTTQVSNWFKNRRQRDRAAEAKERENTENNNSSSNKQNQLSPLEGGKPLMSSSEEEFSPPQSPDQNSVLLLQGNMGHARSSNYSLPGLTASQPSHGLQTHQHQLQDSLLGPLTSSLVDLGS
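AlphaScreen luminescence read after one hour at 37 °C in darkness. Pin-transferred compounds met GST-Six1 and His-Eya2 protein (5X stock 250 nM/500 nM) plus glutathione donor and Ni-chelate acceptor beads (5X, 50 ug/mL).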
CtBP-E1A blk: CtBP/E1A binding inhibition. AlphaScreen GST-E1A/His-CtBP binding, 1536-well; hits give low values. activity change, % (test concentration not listed). 340,000 compounds, 0.49% hits. AID 651724
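Steps: dispense buffer (Tris pH 8.0, NaCl 300 mM, TCEP 1 mM, BSA, Tween 20); add 5X protein mix (GST-E1A, His-CtBP, 125 nM each); pin 23 nL compound; 2 h at 37 °C, dark; add 5X beads (50 ug/mL); 1 h; read.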
Of the large screens only hits and unclear results are named; the others gave an inactive call. Rule as the data show it, unless noted: active = activity change below about -65%; inconclusive = mostly about -30% to -63%; inactive = weaker than that.

COC(=O)[C@]12CCCCC=C1N(CCc1ccc(OC)c(OC)c1)C(=O)[C@H](CC(=O)NCC1CCCCC1)C2	none (no result: CCT modulator)
C/C(=N\NC(=O)c1ccncc1)c1cc2ccccc2o1	none
CCOc1ccccc1Nc1cc2n(c(=O)n1)CCc1cc(OC)c(OC)cc1-2	Six1-Eya2 blk inconclusive, CtBP-E1A blk inconclusive
C=CCNc1nc(NCCOC)c2sc(-c3ccccc3)cc2n1	none
CCS(=O)(=O)c1ccc(N=Nc2ccc(O)c3ncccc23)c(OC)c1	Six1-Eya2 blk -83, CtBP-E1A blk -93
C=CCSc1nncn1/N=C/c1ccc(OC)cc1	pAkt inh -103.2%
C/C(=N\NC(=O)c1ccncc1)c1cc2ccccc2oc1=O	Six1-Eya2 blk -80
Clc1ccccc1-c1nnc(-c2cccnc2)o1	CCT modulator -39.7 (no result: CtBP-E1A blk)
C=C[C@]1(C)C=C2C(=O)[C@@]3(O)OC(=O)[C@@]4(CCCC(C)(C)[C@H]34)[C@@]2(O)CC1	Six1-Eya2 blk inconclusive
CCN(Cc1ccccc1)c1ccc(N=Nc2nn(C)c(C)c2[N+](=O)[O-])cc1	Six1-Eya2 blk -70, CtBP-E1A blk -68
Cn1c(=O)oc2cc(S(=O)(=O)CCC(=O)NCCc3ccccc3)ccc21	CCT modulator -64.9
COc1ccc2nc(C)cc(SCC(=O)N/N=C/c3ccc(O)c(O)c3)c2c1	Six1-Eya2 blk -72.2, CtBP-E1A blk -71.8
COc1ccc(NC(=O)/C(N=Nc2ccc(Cl)c(S(=O)(=O)Nc3ccc(Cl)cc3)c2)=C(\C)O)cc1	CCT modulator -47.9
CCn1c(CNC(=O)C2CCCCC2)cc2ccccc21	CCT modulator -52.1
COc1ccc(NC(=O)c2cc3c(=O)n(C)c4ccccc4c3n2C)cc1Cl	none
COc1cc(/C=N\NC(=O)CNC(=O)C2COc3ccccc3O2)ccc1O (stereo not given)	none
COc1cccc(-c2coc3c(C)c4oc(=O)c(CCC(=O)O)c(C)c4cc23)c1	Six1-Eya2 blk inconclusive, CtBP-E1A blk -88
O=C(CSc1ccc(-c2ccccn2)nn1)c1ccccc1	Six1-Eya2 blk -86.4, CtBP-E1A blk -87.7
COCCNc1nc(NCc2cc(-c3ccc(OC)cc3)no2)c2sccc2n1	none
COc1ccc(NC(=O)CSc2nnc(NC(=O)c3ccc(S(=O)(=O)N4CCOCC4)cc3)s2)cc1	none
O=C(Cc1n[nH]c(=O)[nH]c1=O)N/N=C/c1c(O)ccc2ccccc12	Six1-Eya2 blk -87.4, CtBP-E1A blk -68.4
CC(=O)Nc1ccc(S(=O)(=O)N2CCN(CC3CC4C=CC3C4)CC2)cc1 (stereo not given)	CCT modulator -42.7 (no result: CtBP-E1A blk)
CCNc1nc(N)nc(Oc2ccc(C(=O)OC)cc2)n1	pAkt inh -95%
Cc1cc(=O)[nH]c(N/N=C/c2ccccc2Cl)n1	none (no result: CtBP-E1A blk)
CC(=O)c1sc(-c2ccc(Cl)cc2)cc1N	none (no result: CtBP-E1A blk)
O=C(N/N=C/c1c(O)ccc2ccccc12)c1ccc(CO)nc1	Six1-Eya2 blk -86.7, CtBP-E1A blk -92.0
Cc1cc(C)cc(NS(=O)(=O)c2ccc3oc(=O)ccc3c2)c1	CCT modulator -30.7
COc1ccc(NC(=O)COC(=O)CCc2ccc(S(=O)(=O)N3CCOCC3)cc2)c(OC)c1	none
Cc1noc(C)c1NC(=O)N(C)C[C@H]1Oc2ccc(NC(=O)Nc3ccc(C(F)(F)F)cc3)cc2C(=O)N([C@H](C)CO)C[C@@H]1C	none
COc1ccc(Cc2nc3ccc(C(=O)N(C)Cc4cc(C)[nH]n4)cc3o2)cc1OC	CCT modulator -70
COc1cccc(COC(=O)Cc2ccc(S(=O)(=O)N3CCOCC3)s2)c1OC	none
Cn1c(SCc2ccc(C#N)cc2Cl)nc2ccccc21	CCT modulator -36
O=C(O/N=C/c1ccc2c(c1)OCO2)c1ccc([N+](=O)[O-])cc1	CCT modulator -31
Cc1cn([C@H]2C[C@H](O)[C@@H](CCC(=O)NCc3ccccc3)O2)c(=O)[nH]c1=O	none
CSC1=NS(=O)(=O)c2c(C)nn(C)c2S1	none
O=C(Nc1ccccc1Br)C1CC(=O)N(c2ccc3c4c(cccc24)CC3)C1 (stereo not given)	none
CCOC(=O)c1sc(NCCNc2nc(C)c(C(=O)OCC)s2)nc1C	pAkt inh -111.7%
CS(=O)(=O)N1CCN(c2ccccc2NC(=O)Cc2ccc(Cl)cc2)CC1	CCT modulator -32
O=C(N/N=C/c1ccncc1)c1cccc(NC(=O)c2ccc(Cl)cc2)c1	CCT modulator -36
Cc1ccc(NC(=O)C2CCN(S(=O)(=O)c3ccc4c(c3)NC(=O)C(C)S4)CC2)cc1Cl (stereo not given)	none (no result: CtBP-E1A blk)
COC(=O)/C(C#N)=C/c1ccc(OC(=O)c2ccccn2)cc1	Six1-Eya2 blk inconclusive, CtBP-E1A blk inconclusive
Oc1ccccc1/C=N/NC(=S)NC1CC2CCC1C2 (stereo not given)	Six1-Eya2 blk -85, CtBP-E1A blk -84
CSc1ccccc1NC(=O)CN1CCN(S(=O)(=O)c2ccccc2[N+](=O)[O-])CC1	none
Cc1ccc2nc(NC(=O)c3ccccn3)sc2c1	Six1-Eya2 blk -72.6, CtBP-E1A blk inconclusive
NC(=O)COC(=O)CC1CC2CCC1C2 (stereo not given)	none
O=C(CC(NCc1ccccn1)C(=O)O)Nc1ccccc1Cl (stereo not given)	Six1-Eya2 blk -91, CtBP-E1A blk -89
Cc1ccc(S(=O)(=O)Nc2ccc(O)c3ccccc23)c(C)c1	Six1-Eya2 blk inconclusive
COc1ccc(-c2cc(C(=O)N3CCCCCC3)c3ccccc3n2)cc1	none
COc1ccc(/C=C/C(=O)Oc2ccc(/C=N/NC(=O)c3ccccc3)cc2)cc1OC	CtBP-E1A blk -75
O=C(O)Cc1cccc(=O)c(O)c1C(=O)O	Six1-Eya2 blk -73, CtBP-E1A blk inconclusive
O=[N+]([O-])c1ccc(N2CCN(C(=S)Nc3ccccc3)CC2)cc1	none
Nn1c(SCC(=O)Nc2ccc(S(=O)(=O)N3CCCC3)cc2)nnc1C(F)(F)F	pAkt inh -107%
O=C(c1cccc(Br)c1)N1CCN(S(=O)(=O)N2CCCCC2)CC1	none
Cc1nc(SCC(=O)Nc2ccc3[nH]c(=O)[nH]c3c2)nc(C)c1C	none
Cn1nc(C(F)(F)F)c(C#N)c1N1CCN(c2ccccc2F)CC1	pAkt inh -107%
COC(=O)c1ccc(=O)c2nc3/c(=C/O)c(O)cc(=O)c3[nH]c12	Six1-Eya2 blk -88.7, CtBP-E1A blk -93.8
O=C1Nc2ccccc2N(O)N1c1cc(-c2ccccc2Cl)no1	pAkt inh -110%
CC(C)Oc1ccccc1/C=N/Nc1ccccc1[N+](=O)[O-]	Six1-Eya2 blk -72, CtBP-E1A blk -76
N#Cc1cccc(C2CC(OCCF)=CC(=O)O2)c1 (stereo not given)	none (no result: CCT modulator)
COc1ccc(CCNC(=O)c2ccc(CNc3nc(=S)[nH]c4ccccc34)cc2)cc1OC	none
COC(=O)c1sc(-c2ccc(Cl)cc2)cc1N	CCT modulator -40
COC(=O)c1ccccc1NC(=O)CSc1nc2ccsc2c(=O)n1Cc1ccc(C(=O)O)cc1	none
COc1cccc(C(=O)Oc2c(CN3CCOCC3)cc(Cl)c3cccnc23)c1	Six1-Eya2 blk -88, CtBP-E1A blk -91
O=S(=O)(c1ccc(F)cc1)c1nc(-c2ccccc2)oc1N1CCOCC1	none
CC(Oc1cccc(Cl)c1)C(=O)Nc1nc(-c2ccccn2)cs1 (stereo not given)	Six1-Eya2 blk inconclusive, CtBP-E1A blk -74
O=[N+]([O-])c1ccc(C[n+]2cccc3ccc4cccnc4c32)cc1	Six1-Eya2 blk -90, CtBP-E1A blk -89
COc1ccc(C(=O)OC(C)CN2CCOCC2)cc1 (stereo not given)	none (no result: CtBP-E1A blk)

Source: PubChem BioAssay (National Center for Advancing Translational Sciences (NCATS))
